Screens: PubChem, several laboratories
A selection: hits, their analogues and other compounds. The true share with any hit is near 4.3%.
esBAF inh: blocks esBAF chromatin remodeling in mouse ES cells. Bmi1-luciferase knock-in reporter, 24 h; 100% = twice the neutral-well signal. reporter increase, % at 12.5 µM. 2% of 350,000 active. AID 602393; in the data active = activation above about 40%; inconclusive = no clear call, values can overlap the other calls;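 also: 0% = median of the plate's neutral control wells and 100% = double that signal; a rise in the Bmi1 reporter signal indicates esBAF inhibition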
SMARCA2 act: SMARCA2 function activation, primary screen; MG213 cells, MMTV-luciferase reporter, dexamethasone, overnight; activation, % at 9.1 µM; 1% of 370,000 active; AID 652017; in the data active = activation above about 7.8%;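 also: 0% = vehicle wells and 100% = reference activator wells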
HSF1 inhib: HSF1 inhibition; NIH3T3-HGL HSE-luciferase, MG132-induced, luminescence 8 h; hits give low values; activity change, negative = inhibition, % at 7.5 µM (by protocol); 0.77% of 300,000 active;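 active = more than half of replicate wells show activity change below -50%, luminescence cut by over half; inconclusive = some wells, but at most half, below -50%; inactive = no replicate well below -50%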;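 also: luciferase reports HSF-1 transcriptional activity via heat shock element; 0% = median of DMSO wells and -100% = zero luminescence signal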
MITF act: increases MITF-driven TRPM1 promoter luciferase signal; SK-MEL-5 TRPM1-promoter luciferase, 24 h; % of positive control, neutral wells = 0; activation, % at 12.5 µM; 0.75% of 300,000 active;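 active = mean activation of at least 80% with every replicate also reaching 80%; inconclusive = mean reaches 80% but some replicate falls short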;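 also: 0% = neutral control wells and 100% = parthenolide positive control wells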
Wnt bcat act: activates Wnt/beta-catenin signaling in a reporter cell assay | activator, plate reader | activation, % at 9.35 µM | 1.2% of 300,000 active | AID 743398; in the data active = activation above about 30%, passing the limit was not always enough; inconclusive = no clear call, values can overlap the other calls;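 also: 0% = neutral control wells and 100% = positive control wells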
HSF-1 act: increases HSF-1 driven luciferase reporter signal. 1.7% of 300,000 active. activation, % at 9 µM. NIH3T3-HGL HSF-1 luciferase reporter, MG132, 8 h; 100% = twice DMSO control signal;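 active = mean replicate activation of at least 50% with a set share of replicates each reaching 50%; inconclusive = only one of those two conditions met; inactive = mean below 50% and too few replicates reaching it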;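 also: 0% = median of the neutral control wells and 100% = twice that signal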
Starred values were filed as active, the others as inactive; ? = inconclusive; . = no result shown; ! = not confirmed by another sample.

SMILES	esBAF inh	SMARCA2 act	HSF1 inhib	MITF act	Wnt bcat act	HSF-1 act
C[C@H](CO)N1C[C@H](C)[C@H](CN(C)C(=O)Nc2ccccc2)OCCCC[C@H](C)Oc2ccc(NC(=O)c3ccncc3)cc2C1=O	-1.1	.	.	.	.	.
C[C@@H]1CN([C@@H](C)CO)C(=O)c2cc(C#Cc3cccnc3)cnc2O[C@H]1CN(C)C(=O)CC1CC1	-7.9	.	.	.	.	.
O=C(CN1C(=O)C2C3C=CC(C3)C2C1=O)OCC(=O)c1ccc(Br)cc1 (stereo not given)	-2.9	3.2	-60.2*	1.8	-0.3	-65.7
O=C(Cc1ccccc1)Nc1cccc(N2C(=O)C=CC2=O)c1	.	4.3	-62.1*	-6.9	-6.3	-70.0
CC(O/N=C\c1ccccc1O)C(=O)Nc1ccccc1C(=O)N1CCOCC1 (stereo not given)	.	-2.3	-57.6*	8.4	-4.0	-68.6
COc1cccc(-c2csc(NC(=O)Nc3ccccc3)n2)c1	21.1	-3.6	-60.2*	-2.9	6.8	-69.9
CCCc1cc(C(=O)NCc2cccs2)no1	54.3*	1.7	9.0	.	26.7	-7.9
Cc1ccc(S(=O)(=O)Nc2ccc3c(c2)C(=O)N([C@@H](C)CO)C[C@@H](C)[C@@H](CN(C)C(=O)c2ccncc2)OCCCC[C@H](C)O3)cc1	1.8	.	.	.	.	.
CCC(=O)Nc1ccc2c(c1)OC[C@@H](C)N(C(=O)NC1CCCCC1)C[C@@H](C)[C@H](OC)CN(C)C2=O	2.3	.	.	.	.	.
O=S(=O)(Nc1ccc2c(c1)OCCO2)c1cccs1	-12.2	-5.9	-63.2*	16.4	-2.5	-65.1
CCOC(=O)c1ccc(N2Cc3ccccc3C2)cc1O	29.7	1.3	0.9	106.0*	7.7	21.2
C[C@H](O)[C@@H]1CN2CCc3c([nH]c4cccc(-c5ccccc5)c34)[C@@H]2C[C@@H]1N(C)CC1CCCCC1	.	0.9	.	.	.	.
COc1cccc(NC(=O)CNC(=O)N2CC(=O)Nc3ccccc32)c1	43.8*	0.7	-1.1	31.3	6.2	8.4
C[C@@H]1CN([C@H](C)CO)C(=O)c2cc(NS(C)(=O)=O)ccc2O[C@@H]1CN(C)S(=O)(=O)c1ccc(F)cc1	-6.6	.	.	.	.	.
COc1ccc(C2CC(=O)C3=C(C2)Nc2ncnn2C3c2ccccc2)cc1 (stereo not given)	-12.3	2.3	40.2	.	-1.2	80.8*
CN1CCN(C(=O)C[C@H]2CC[C@H]3[C@@H](COC[C@@H](O)CN3S(=O)(=O)c3cccc(Cl)c3)O2)CC1	-3.3	.	.	.	.	.
COc1ccc(-c2cc3ccc(O)cc3oc2=O)cc1	-2.0	7.1	25.8	89.1*	1.5	51.1*
O=C(Nc1ccccc1C(F)(F)F)c1cc2ccccc2o1	51.5*	2.4	24.9	56.0	14.3	?
CC(=O)OCCN1C(=O)c2cccc3cc([N+](=O)[O-])cc(c23)C1=O	.	.	-8.3	.	.	7.2
O=C(NCCc1ccc(Cl)cc1)c1nnc(Cc2ccc(Cl)cc2)o1	1.3	3.3	0.3	1.9	-2.4	1.2
Cc1ccc(NC(=O)c2scc3c2CCCC3)cc1	.	4.2	22.2	115.1*	14.6	45.1
COc1cccc2c1C(=O)c1c(O)c3c(c(O)c1C2=O)C[C@](O)(C(C)=O)C[C@H]3O[C@@H]1C[C@@H](N)[C@@H](O)[C@@H](C)O1	-81.3	-12.4	-67.1*	-88.0	-22.6	-63.4
COc1cc(NC(=O)c2cc([N+](=O)[O-])ccc2NC(=O)CNCc2ccccn2)cc(OC)c1	6.4	1.0	1.7	-11.2	-1.1	10.9
CC(C)NC(=O)Nc1ccc2c(c1)C(=O)N(C)[C@H]1CC[C@@H](CC(=O)NCC3CCCCC3)O[C@H]1CO2	4.2	.	.	.	.	.
O=C(Nc1ccccc1)c1cc(C2CCCN(C(=O)CCc3ccccc3)C2)on1 (stereo not given)	64.3*	3.6	.	.	17.0	.
COc1ccc(CN=C2Nc3ccccc3CS2)cc1	61.0*	2.8	-6.2	.	.	12.0
CO[C@@H]1CN(C)C(=O)c2cc(NC(=O)C3CC3)ccc2OC[C@H](C)N(Cc2nccs2)C[C@@H]1C	8.7	.	.	.	.	.
Cc1ccc(S(=O)(=O)n2nc(-c3ccco3)nc2SCc2ccccc2)cc1	47.6*	0.2	17.1	47.4	.	35.0
COCCNC(=S)Nc1ccc(Cl)c(Cl)c1	.	-0.4	5.0	22.6	-0.2	6.0
